“And” between values parts separate entries of the source, which are not always exact repeats. Identical values can stand only once. Unmarked numbers belong to inactive results. Some of the results follow. The source made the active and inactive calls. Rule as the data show it, unless noted: active = inhibition above about 11%; inactive = the rest.
Key:
[1] = target: Serine protease HTRA1 (Homo sapiens) (UniProt Q92743); assay: HTRA1 protease inhibitors, retest, confirmation, biochemical, fluorescence polarization (AID 540248;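 active = mean inhibition over three repeats above a set limit taken from the earlier primary screen, cut at about 37% in these data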;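 also: 0% = HTRA1 with DMSO and 100% = wells lacking HTRA1; inhibitors block probe binding so polarization drops and inhibition rises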); details: recombinant HTRA1, FP-rhodamine activity-based probe, at 5.96 µM, hits give high values
[2] = target: Toll-like receptor 9 (Homo sapiens) (UniProt Q9NR96); assay: TLR9-MyD88 association inhibitors, retest, confirmation, cell-based, CHO, BLA complementation, fluorescence, triplicate (AID 540250;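 active = mean inhibition across three repeats above about 21% taken from the earlier screen, limit read from the data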;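 also: blue over green emission ratio reports constitutive TLR9 MyD88 association via BLA complementation; 0% = DMSO vehicle wells and 100% = clavulanate BLA inhibitor wells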); details: CCF4 FRET ratio, at 4.98 µM, hits give high values
Toll-like receptor 9 (Homo sapiens), sequence (Q9NR96 whole entry, looked up): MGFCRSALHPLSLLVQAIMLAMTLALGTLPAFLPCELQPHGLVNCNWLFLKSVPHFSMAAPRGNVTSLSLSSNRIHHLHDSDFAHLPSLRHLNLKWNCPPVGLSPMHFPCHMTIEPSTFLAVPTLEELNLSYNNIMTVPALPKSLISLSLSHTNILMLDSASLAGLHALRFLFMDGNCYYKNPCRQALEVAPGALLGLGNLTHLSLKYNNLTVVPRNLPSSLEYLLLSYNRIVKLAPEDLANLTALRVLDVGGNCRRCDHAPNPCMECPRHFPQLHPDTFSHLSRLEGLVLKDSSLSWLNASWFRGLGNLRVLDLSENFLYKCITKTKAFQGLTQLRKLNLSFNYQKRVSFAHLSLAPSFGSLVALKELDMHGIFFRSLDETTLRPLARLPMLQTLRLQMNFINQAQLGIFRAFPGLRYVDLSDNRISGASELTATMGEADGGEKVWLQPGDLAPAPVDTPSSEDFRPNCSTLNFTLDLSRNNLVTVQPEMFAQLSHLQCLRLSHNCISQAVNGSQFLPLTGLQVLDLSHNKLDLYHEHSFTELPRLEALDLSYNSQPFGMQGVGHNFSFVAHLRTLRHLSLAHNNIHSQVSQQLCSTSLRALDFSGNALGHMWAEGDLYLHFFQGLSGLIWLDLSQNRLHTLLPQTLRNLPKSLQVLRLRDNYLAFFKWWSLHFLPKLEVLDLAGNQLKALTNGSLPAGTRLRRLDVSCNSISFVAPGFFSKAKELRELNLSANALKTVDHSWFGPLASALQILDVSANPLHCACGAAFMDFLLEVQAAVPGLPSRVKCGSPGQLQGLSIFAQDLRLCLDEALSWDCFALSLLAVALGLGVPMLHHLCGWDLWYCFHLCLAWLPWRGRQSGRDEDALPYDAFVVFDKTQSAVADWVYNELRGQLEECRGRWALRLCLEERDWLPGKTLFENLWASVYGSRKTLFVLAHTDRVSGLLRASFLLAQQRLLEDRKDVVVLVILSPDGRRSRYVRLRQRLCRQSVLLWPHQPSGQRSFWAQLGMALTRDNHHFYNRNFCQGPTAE

[3] = beta-lactamase reporter inhibitors in CHO cells, artefact control for TLR9-MyD88 binding inhibitor project, cell-based, fluorescence (AID 540251;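 active = mean inhibition above a 50% cutoff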;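 also: counterscreen of TLR9-MyD88 hits on CMV-driven BLA in CHO-K1 cells; 0% = DMSO alone and 100% = clavulanate blocking BLA; higher means less blue over green ratio so more BLA blockade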); details: CHO-BLA cells, CCF4 FRET ratio, at 4.98 µM, hits give high values
[4] = CHO cell viability loss – luminescence, single concentration, cytotoxicity control for TLR9-MyD88 binding inhibitor project (AID 588336); details: TLR9-MyD88 CHO cells cytotoxicity, at 4.98 µM, hits give high values
[5] = target: Receptor-interacting serine/threonine-protein kinase 2 (Homo sapiens) (UniProt O43353); assay: NOD2-RIPK2 binding disruptors, retest, confirmation, fluorescence, CHO cells, BLA complementation, triplicate (AID 624370;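 active = mean inhibition across replicates above a set limit taken from the earlier primary screen, cut at about 21% in these data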;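 also: 0% = DMSO-only wells and the high end = clavulanate BLA-blocked wells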); details: CCF4 FRET, at 4.98 µM, hits give high values
Receptor-interacting serine/threonine-protein kinase 2 (Homo sapiens), sequence (O43353 whole entry, looked up): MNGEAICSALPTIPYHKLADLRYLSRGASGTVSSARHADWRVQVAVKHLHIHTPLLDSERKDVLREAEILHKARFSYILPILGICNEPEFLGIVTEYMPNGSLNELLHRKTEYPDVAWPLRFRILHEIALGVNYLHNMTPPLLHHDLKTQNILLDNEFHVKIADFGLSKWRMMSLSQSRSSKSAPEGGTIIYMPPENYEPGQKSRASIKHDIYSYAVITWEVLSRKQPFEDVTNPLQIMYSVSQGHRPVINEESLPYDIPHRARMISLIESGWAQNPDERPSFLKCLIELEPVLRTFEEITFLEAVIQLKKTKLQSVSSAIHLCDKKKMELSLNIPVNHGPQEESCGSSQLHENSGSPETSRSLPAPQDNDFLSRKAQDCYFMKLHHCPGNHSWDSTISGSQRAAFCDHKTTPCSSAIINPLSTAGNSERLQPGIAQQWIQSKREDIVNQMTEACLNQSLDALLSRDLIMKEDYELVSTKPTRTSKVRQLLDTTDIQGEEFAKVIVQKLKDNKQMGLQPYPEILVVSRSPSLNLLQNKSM

[6] = beta-lactamase reporter inhibitors in CHO cells, confirmation, artefact control for NOD2-RIPK2 interaction inhibitor project, cell-based, CHO-K1 CMV-bla, CCF4 FRET, fluorescence (AID 624371;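 active = mean inhibition above the low-control mean inhibition plus three low-control SD, cut at about 11% in these data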;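 also: 0% = DMSO only wells and 100% = clavulanate high control wells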); details: CCF4 FRET ratio, counterscreen, at 4.98 µM, hits give high values
[7] = target: Galanin receptor type 2 (Homo sapiens) (UniProt O43603); assay: GALR2 antagonists, retest of hits, confirmation, cell-based (AID 866; in the data active = inhibition above about 27%;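 also: cells stimulated with galanin at about its EC80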); details: GALR2-expressing cells, antagonist mode, at 4 µM, hits give high values
[8] = inhibitors of NFAT-driven beta-lactamase reporter, confirmation, counter-screen for GALR2 antagonist project, CHO NFAT-bla cells, FRET readout (AID 867;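 active = inhibition above the mean inhibition across tested compounds plus 3 SD, cut at about 27% in these data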;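 also: 0% = 500 nM thapsigargin stimulated wells and 100% = unstimulated BSA only wells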); details: thapsigargin-stimulated, at 4.2 µM, hits give high values
[9] = target: Nuclear receptor coactivator 3 (Homo sapiens) (UniProt Q9Y6Q9); assay: SRC3 coactivator transcriptional activity inhibitors, confirmation, cell-based, luminescence, quadruplicate (AID 588792;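 active = mean inhibition over 43.08%, the solvent-only control mean plus 3 SD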;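 also: 0% = DMSO treated cells and 100% = gossypol at 36 µM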); details: HEK293 GAL4-SRC3 luciferase reporter, at 3.6 µM, hits give high values
Nuclear receptor coactivator 3 (Homo sapiens), sequence (Q9Y6Q9 whole entry, looked up, the tested form may be a part): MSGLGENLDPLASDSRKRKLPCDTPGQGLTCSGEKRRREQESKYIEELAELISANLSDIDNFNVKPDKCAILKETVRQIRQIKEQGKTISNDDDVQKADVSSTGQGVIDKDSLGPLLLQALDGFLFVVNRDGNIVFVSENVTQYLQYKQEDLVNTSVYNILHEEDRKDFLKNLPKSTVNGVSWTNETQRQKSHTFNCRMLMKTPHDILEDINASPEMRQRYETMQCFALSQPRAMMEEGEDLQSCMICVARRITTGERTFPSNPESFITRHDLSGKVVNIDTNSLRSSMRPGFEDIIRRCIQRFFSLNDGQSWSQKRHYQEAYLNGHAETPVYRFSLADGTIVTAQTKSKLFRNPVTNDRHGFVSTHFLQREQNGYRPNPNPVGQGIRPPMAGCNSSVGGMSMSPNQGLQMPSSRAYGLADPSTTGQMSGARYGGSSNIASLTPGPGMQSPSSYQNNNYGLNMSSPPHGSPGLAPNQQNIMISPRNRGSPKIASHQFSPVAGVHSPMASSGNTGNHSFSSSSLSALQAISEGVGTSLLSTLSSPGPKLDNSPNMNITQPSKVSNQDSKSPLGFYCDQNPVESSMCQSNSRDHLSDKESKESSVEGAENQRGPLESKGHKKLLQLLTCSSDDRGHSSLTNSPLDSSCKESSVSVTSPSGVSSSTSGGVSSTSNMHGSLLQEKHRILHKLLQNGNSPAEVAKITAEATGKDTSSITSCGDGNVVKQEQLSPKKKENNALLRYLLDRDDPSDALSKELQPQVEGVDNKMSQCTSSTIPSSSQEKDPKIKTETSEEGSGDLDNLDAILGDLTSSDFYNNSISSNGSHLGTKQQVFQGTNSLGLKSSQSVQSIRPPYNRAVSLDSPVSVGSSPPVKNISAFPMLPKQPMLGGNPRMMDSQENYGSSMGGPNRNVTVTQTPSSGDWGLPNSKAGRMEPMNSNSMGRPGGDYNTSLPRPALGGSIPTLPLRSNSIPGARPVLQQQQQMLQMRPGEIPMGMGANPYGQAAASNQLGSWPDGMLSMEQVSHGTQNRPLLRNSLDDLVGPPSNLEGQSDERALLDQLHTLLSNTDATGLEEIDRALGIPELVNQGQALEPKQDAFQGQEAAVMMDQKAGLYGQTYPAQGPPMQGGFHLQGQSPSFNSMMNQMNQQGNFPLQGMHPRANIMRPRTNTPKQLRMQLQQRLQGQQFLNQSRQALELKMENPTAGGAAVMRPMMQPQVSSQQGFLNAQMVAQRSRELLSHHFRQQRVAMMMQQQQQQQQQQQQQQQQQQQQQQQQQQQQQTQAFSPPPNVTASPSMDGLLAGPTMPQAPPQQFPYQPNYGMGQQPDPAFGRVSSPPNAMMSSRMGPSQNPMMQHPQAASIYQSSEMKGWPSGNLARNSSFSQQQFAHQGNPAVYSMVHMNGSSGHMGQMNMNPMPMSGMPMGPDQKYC

[10] = tested on: transactivating tegument protein VP16 (Human herpesvirus 1), Gal4-VP16 luciferase reporter; assay: VP16 transactivation inhibitors, counter-screen for SRC3 inhibitor project, cell-based, luminescence, high throughput (AID 588794; in the data active = inhibition above about 30%); details: mammalian cells, VP16-driven luciferase reporter luminescence; at 3.6 µM; hits give high values
[11] = growth loss of phage-infected RecBCD+ E. coli, confirmation, RecBCD inhibitor project, absorbance, E. coli V66, T4 gene 2 phage (AID 651982;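 active = mean inhibition over triplicates exceeding the hit threshold derived in the original primary screen, cut at about 11% in these data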); details: E. coli V66 + T4 2- phage, growth OD; at 11.9 µM; hits give high values
[12] = E. coli viability inhibition, counter-screen for RecBCD inhibitor project, absorbance, high throughput (AID 651983; in the data active = inhibition above about 20%;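 also: E. coli strain V66 grown with compound alone and no phage infection; 0% = bacteria with DMSO vehicle only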); details: absorbance (OD) growth, at 11.9 µM, hits give high values
[13] = growth loss of phage-infected AddAB-carrying E. coli, confirmation, counter-screen for RecBCD inhibitor project, absorbance, E. coli V3065, T4 phage (AID 651984;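 active = mean inhibition above the solvent-only control wells' mean plus 3 SD, cut at about 22% in these data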;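 also: higher means less bacterial growth from phage killing when AddAB is blocked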); details: E. coli expressing H. pylori AddAB + T4 phage, OD growth; at 11.9 µM; hits give high values; gene 2 mutant T4, recBCD-deleted host
[14] = target: Nuclear receptor coactivator 1 (Homo sapiens) (UniProt Q15788); assay: SRC1 coactivator transcriptional activity inhibitors, confirmation, cell-based, luminescence, quadruplicate (AID 588820;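 active = mean inhibition above 46.68%, the untreated control wells mean plus 3 SD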;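 also: 0% = DMSO wells and 100% = gossypol 36 µM treated wells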); details: HEK293 GAL4-SRC1 luciferase reporter, at 3.6 µM, hits give high values
[15] = VP16 transactivation inhibitors, counter-screen for SRC1 inhibitor project, cell-based, luminescence, high throughput (AID 588824; in the data active = inhibition above about 25%); details: cell-based VP16 transactivation luciferase luminescence; at 3.6 µM; hits give high values
[16] = tested on: transactivating tegument protein VP16 (Human herpesvirus 1); assay: VP16 transactivation reporter inhibitors, counter-screen for SRC2 inhibitor project, cell-based, luminescence, single concentration (AID 652007; in the data active = inhibition above about 36%); details: cell-based VP16 transactivation luciferase reporter, at 8.9 µM, hits give high values
[17] = target: Nuclear receptor coactivator 2 (Homo sapiens) (UniProt Q15596); assay: SRC2 coactivator transcriptional activity inhibitors, confirmation, cell-based, luminescence, HEK293, triplicate (AID 652008;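 active = mean inhibition above 46.5%, the solvent-only control mean plus 3 SD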;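 also: 0% = DMSO-treated cells and 100% = Gossypol at 36 µM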); details: HEK293 GAL4-SRC2 luciferase reporter, at 8.9 µM, hits give high values
[18] = target: (Lyso)-N-acylphosphatidylethanolamine lipase (Mus musculus) (UniProt Q8VD66); assay: ABHD4 inhibitors, retest, confirmation, biochemical, fluorescence polarization, mouse (AID 720658;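 active = mean inhibition across replicates above the hit cutoff set in the primary screen, cut at about 30% in these data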;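 also: 0% = wild-type ABHD4 with DMSO and 100% = catalytically dead S159A mutant with DMSO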); details: purified mABHD4, FP-Rh probe fluorescence polarization; at 8.92 µM; hits give high values
(Lyso)-N-acylphosphatidylethanolamine lipase (Mus musculus), sequence (Q8VD66 whole entry, looked up): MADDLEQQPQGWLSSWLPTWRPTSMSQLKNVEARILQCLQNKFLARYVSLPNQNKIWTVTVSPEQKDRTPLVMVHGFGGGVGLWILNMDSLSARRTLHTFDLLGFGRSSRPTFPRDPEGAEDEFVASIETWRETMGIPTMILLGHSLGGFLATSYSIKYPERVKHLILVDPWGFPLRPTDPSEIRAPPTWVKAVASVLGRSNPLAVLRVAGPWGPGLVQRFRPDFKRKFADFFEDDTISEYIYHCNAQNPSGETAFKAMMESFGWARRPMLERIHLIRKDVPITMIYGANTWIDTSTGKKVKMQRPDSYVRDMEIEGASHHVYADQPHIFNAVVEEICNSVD

[19] = compounds interfering with TAMRA-BSA probe, counter-screen for TCR-CD3 interaction inhibitor project, biochemical, fluorescence, TAMRA-labeled BSA (AID 652035; in the data active = inhibition above about 23%;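 also: 0% = buffer low control and 100% = reference high control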); details: TAMRA-labeled BSA probe fluorescence counterscreen; at 9.4 µM; hits give high values
[20] = tested on: T-cell receptor (TCR)-CD3 interaction, human; assay: TCR-CD3 interaction inhibitors, retest, confirmation, biochemical, fluorescence, TAMRA-labeled TCR probe (AID 652036; in the data active = inhibition above about 19%); details: TAMRA-labeled TCR probe fluorescence binding assay; at 9.4 µM; hits give high values
[21] = StAR promoter reporter inhibitors, counter-screen for LRH-1 inverse agonist project, cell-based, luminescence, high throughput (AID 651611; in the data active = inhibition above about 28%); details: StAR promoter luciferase reporter counterscreen, at 3.6 µM, hits give high values
[22] = target: Nuclear receptor subfamily 5 group A member 2 (Homo sapiens) (UniProt O00482); assay: LRH-1 (NR5A2) inverse agonists, retest, confirmation, cell-based, luminescence (AID 651613; in the data active = inhibition above about 42%;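 also: HEK293T cells co-transfected with LRH-1 and StAR promoter luciferase reporter; 0% = vehicle wells and 100% = parental cells lacking receptor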); details: cell-based LRH-1 luciferase reporter, inverse agonism; at 3.6 µM; hits give high values
Nuclear receptor subfamily 5 group A member 2 (Homo sapiens), sequence (O00482 whole entry, looked up): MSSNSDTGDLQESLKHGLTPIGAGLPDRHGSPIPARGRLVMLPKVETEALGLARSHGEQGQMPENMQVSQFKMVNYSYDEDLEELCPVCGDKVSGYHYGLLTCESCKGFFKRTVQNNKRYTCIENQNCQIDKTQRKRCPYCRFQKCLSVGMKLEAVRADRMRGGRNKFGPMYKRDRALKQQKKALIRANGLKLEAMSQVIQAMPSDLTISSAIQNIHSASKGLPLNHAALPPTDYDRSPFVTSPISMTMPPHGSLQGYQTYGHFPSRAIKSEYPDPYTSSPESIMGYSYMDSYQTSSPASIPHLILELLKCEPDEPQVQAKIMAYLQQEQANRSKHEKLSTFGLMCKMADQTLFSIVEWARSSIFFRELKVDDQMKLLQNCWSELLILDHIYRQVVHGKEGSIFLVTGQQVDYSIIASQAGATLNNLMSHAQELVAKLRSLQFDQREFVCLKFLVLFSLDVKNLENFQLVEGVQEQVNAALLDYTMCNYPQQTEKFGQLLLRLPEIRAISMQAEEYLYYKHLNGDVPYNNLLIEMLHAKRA

[23] = target: Steroidogenic factor 1 (Homo sapiens) (UniProt Q13285); assay: SF1 (NR5A1) inverse agonists, counter-screen for LRH-1 inverse agonist project, cell-based, luminescence, high throughput (AID 651614; in the data active = inhibition above about 44%;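 also: cells cotransfected with StAR promoter reporter and SF1 expression vector; 0% = vehicle on cells with receptor and 100% = vehicle on cells lacking receptor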); details: cell-based SF1 luciferase reporter, at 3.6 µM, hits give high values
Steroidogenic factor 1 (Homo sapiens), sequence (Q13285 whole entry, looked up, the tested form may be a part): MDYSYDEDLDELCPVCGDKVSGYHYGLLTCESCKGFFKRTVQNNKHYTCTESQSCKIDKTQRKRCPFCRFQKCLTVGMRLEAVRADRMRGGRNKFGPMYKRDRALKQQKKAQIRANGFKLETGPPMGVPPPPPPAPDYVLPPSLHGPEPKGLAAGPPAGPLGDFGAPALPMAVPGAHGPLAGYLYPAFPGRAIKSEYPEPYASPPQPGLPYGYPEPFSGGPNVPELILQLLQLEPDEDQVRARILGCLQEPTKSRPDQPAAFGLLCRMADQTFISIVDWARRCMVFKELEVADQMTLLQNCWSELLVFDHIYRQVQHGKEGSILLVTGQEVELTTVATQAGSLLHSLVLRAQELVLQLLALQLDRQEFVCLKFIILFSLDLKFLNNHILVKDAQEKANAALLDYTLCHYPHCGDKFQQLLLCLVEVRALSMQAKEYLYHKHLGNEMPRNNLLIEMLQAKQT

[24] = VP16 transactivation reporter inhibitors, counter-screen for LRH-1 inverse agonist project, cell-based, luminescence, high throughput (AID 651615; in the data active = inhibition above about 33%); details: Gal4-VP16 luciferase reporter cells, at 3.6 µM, hits give high values
[25] = Gal4-VP16 luciferase reporter inhibitors, counter-screen for COUP-TFII antagonist project, cell-based, luminescence, HEK293 (AID 687007; in the data active = inhibition above about 13%); details: at 8.5 µM, hits give high values
[26] = target: COUP transcription factor 2 (Homo sapiens) (UniProt P24468); assay: NR2F2 transcriptional activity inhibitors, confirmation, cell-based, luciferase reporter, HEK293, triplicate (AID 687008;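 active = mean inhibition over three repeats above a set limit taken from the earlier primary screen, cut at about 38% in these data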;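 also: 100% = cells given the luciferase reporter alone without the COUP-TF2 vector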); details: HEK293 NGFI-A luciferase reporter, luminescence; at 8.5 µM; hits give high values
[27] = target: Photoreceptor-specific nuclear receptor (Homo sapiens) (UniProt Q9Y5X4); assay: NR2E3 agonist confirmation in cells, cell-based, luminescence, CHO-S two-hybrid (AID 624378;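 active = average inhibition above a cutoff equal to the mean inhibition of all tested compounds plus one SD, cut at about 70% in these data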;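 also: 0% = DMSO in NR2E3 cells and 100% = DMSO in cells lacking NR2E3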); details: CHO-S mammalian two-hybrid NR2E3-NCOR, luciferase luminescence; at 3.98 µM; hits give high values
Photoreceptor-specific nuclear receptor (Homo sapiens), sequence (Q9Y5X4 whole entry, looked up, the tested form may be a part): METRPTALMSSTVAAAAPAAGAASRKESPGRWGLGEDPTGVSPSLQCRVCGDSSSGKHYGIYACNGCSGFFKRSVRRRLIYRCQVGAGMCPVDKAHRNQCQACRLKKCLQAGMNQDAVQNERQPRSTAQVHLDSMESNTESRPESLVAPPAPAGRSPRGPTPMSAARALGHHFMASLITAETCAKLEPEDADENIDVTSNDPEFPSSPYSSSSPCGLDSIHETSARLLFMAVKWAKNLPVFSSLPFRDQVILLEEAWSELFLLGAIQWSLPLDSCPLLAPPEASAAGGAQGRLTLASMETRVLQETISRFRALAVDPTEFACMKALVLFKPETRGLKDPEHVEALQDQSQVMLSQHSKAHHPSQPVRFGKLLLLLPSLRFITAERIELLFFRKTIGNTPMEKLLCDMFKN

[28] = GAL4-VP16 reporter modulators, confirmation, counter-screen for NR2E3 agonist project, cell-based, luminescence, CHO-S, high throughput (AID 624379;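 active = mean inhibition above a cutoff equal to the average over all tested compounds plus one standard deviation, cut at about 70% in these data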;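 also: 0% = DMSO with VP16-transfected cells and 100% = DMSO with cells lacking VP16; higher means less reporter light so more repression of VP16 activity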); details: CHO-S GAL4-VP16 luciferase reporter, at 3.98 µM, hits give high values

CC(=O)N1CCN(c2ccc(NCc3ccc(C(C)C)cc3)cc2)CC1
inhibition [1]: 12.7%

Cc1cc(-c2csc(N)n2)c(C)n1-c1ccccc1
inhibition [1]: 28.5%

CCCN(CCC)C(=O)C1c2ccccc2Oc2ccccc21
inhibition [1]: -8.94%

CNC(=S)N/N=C/c1ccc(OCc2ccccc2)c(Br)c1
inhibition [2]: 27.6% (active) | inhibition [3]: 27.6% | inhibition [4]: 43.4% (active) | inhibition [5]: 54.2% (active) | inhibition [6]: 52.8% (active)

COc1ccc(-c2nc3cnccn3c2NC2CCCCC2)cc1-c1cccc(Cl)c1
inhibition [2]: 25.7% (active) | inhibition [3]: 29.5% | inhibition [4]: -0.82% | inhibition [5]: 39.6% (active) and 39.4% (active) | inhibition [6]: 49.6% (active) and 50.5% (active)

Cc1cc(C)nc(SCc2ccccc2C#N)n1
inhibition [2]: 1.99% | inhibition [3]: 0.68% | inhibition [4]: 2.36%

COC(=O)Cc1cc(=O)oc2c(C)c(O)ccc12
inhibition [7]: 7.7% | inhibition [8]: 16.5% | inhibition [2]: 13.3% | inhibition [3]: 16.3% | inhibition [4]: -0.43% | inhibition [5]: 23.8% (active) | inhibition [6]: 28.6% (active)

Oc1c(CN2CCN(c3ccc(F)cc3)CC2)cc(Cl)c2cccnc12
inhibition [1]: 50.9% (active) | inhibition [9]: 52.3% (active) | inhibition [10]: 42.8% (active) | inhibition [11]: 4.78% | inhibition [12]: 6.62% | inhibition [13]: 3.33%

O=C(COC(=O)c1c2c(nc3ccccc13)/C(=C\c1cccs1)CCC2)Nc1ccccc1Cl
inhibition [2]: 11.4% | inhibition [3]: 18.4% | inhibition [4]: -3.1%

COc1cc(C(=O)N2C(=O)c3cccc(N)c3C2=O)cc(OC)c1OC
inhibition [2]: 11.4% | inhibition [3]: 13.3% | inhibition [4]: 1.27%

CC(=O)Nc1ccc(S(=O)(=O)Nc2ccc(N3CCCCC3)cc2)cc1
inhibition [1]: 63.4% (active) | inhibition [9]: -3.95% | inhibition [10]: 0.96% | inhibition [14]: 4.11% | inhibition [15]: 2.83% | inhibition [16]: -15.4% | inhibition [17]: 14.9%

COc1ccccc1CSc1ncc(-c2ccc([N+](=O)[O-])cc2)[nH]1
inhibition [2]: 5.87% | inhibition [3]: 9.21% | inhibition [4]: 2.09% | inhibition [5]: 28.2% (active) | inhibition [6]: 21.9% (active)

COc1cccc2sc(NNC(=O)c3nc4ccccc4s3)nc12
inhibition [1]: 130% (active)

COc1ccccc1/C=C/C(=O)OCC(=O)NC1CCCCCC1
inhibition [2]: -4.73% | inhibition [3]: -6.03% | inhibition [4]: 0.37%

CCOc1ccc(C2=CC(c3ccccc3)n3ncnc3N2)cc1 (stereo not drawn)
inhibition [2]: -2.09% | inhibition [3]: -1.41% | inhibition [4]: -1.28%

Oc1ccc2ccc3cccc[n+]3c2c1
inhibition [2]: 11.3% | inhibition [3]: 11.8% | inhibition [4]: 5.09% | inhibition [5]: 36.5% (active) | inhibition [6]: 32.6% (active)

COc1ccc(-c2nn(-c3ccccc3)cc2/C=N/Nc2ccccn2)cc1OC
inhibition [2]: 2.6% | inhibition [3]: 2.28% | inhibition [4]: 4.63%

COc1cccc(/C=N/Nc2ccc(S(=O)(=O)Nc3ccccc3C(=O)O)cc2[N+](=O)[O-])c1O
inhibition [1]: 25.5% | inhibition [18]: 67.4% (active)

NS(=O)(=O)c1ccc(NC(=O)COC(=O)c2c3c(nc4ccccc24)/C(=C\c2ccc4c(c2)OCO4)CCC3)cc1
inhibition [2]: 17.9% | inhibition [3]: 22.2% | inhibition [4]: 0.35% | inhibition [19]: 5.98% | inhibition [20]: 15.7%

COc1cccc2c1C(=O)c1c(O)c3c(c(O)c1C2=O)CC(O)(C(C)=NNC(=O)c1ccc(Cl)c(Cl)c1)CC3OC1CC(N)C(O)C(C)O1 (stereo not drawn)
inhibition [1]: 69.6% (active) | inhibition [21]: 72.7% (active) | inhibition [22]: 75.1% (active) | inhibition [23]: 94.8% (active) | inhibition [24]: 65.9% (active) | inhibition [19]: 159% (active) | inhibition [20]: 126% (active) | inhibition [25]: 41.2% (active) | inhibition [26]: 32.5%

COc1cnc(-c2ccccn2)nc1Oc1ccc(C(C)(C)C)cc1
inhibition [1]: 53.5% (active) | inhibition [27]: 28.4% | inhibition [28]: 13.6%

O=Nc1c(O)cc(O)c2ccccc12
inhibition [1]: 10.1% | inhibition [18]: 11.7%

Reference: PubChem BioAssay
